Experiment [1] can be described thus: TOX21_p53_BLA_p2_viability: Viability Assessment in the Tox21 HCT-116 p53 Agonism Beta-lactamase Assay, Phase 2 (AID 2283591).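 Note: compound exposure lasted 16 h at 37 °C; actives lower the ATP signal meaning cytotoxicity.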 Summed up: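 HCT116 p53-bla cells, 4000/well, dosed after 5 h plating (217-fold dilution of DMSO stocks) and incubated 16 h at 37C. Viability taken as cellular ATP by CellTiter-Glo luminescence after 30 min RT; signal loss marks cytotoxicity.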

Experiment [2] concerns the target Cellular tumor antigen p53 (Homo sapiens) (UniProt P04637). Kind of experiment: TOX21_p53_BLA_p2_ratio: Tox21 HCT-116 p53 Agonism Beta-lactamase Assay, Ratio, Phase 2 (AID 2283592). Summed up:
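DMSO-normalized, positive-direction endpoint derived from the 460 nm/530 nm FRET ratio in HCT116 p53 beta-lactamase reporter cells exposed 16 h at 37C and loaded with CCF4-AM for 2 h.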

Experiment [3] in a line: TOX21_p53_BLA_p3_viability: Viability Assessment in the Tox21 HCT-116 p53 Agonism Beta-lactamase Assay, Phase 3 (AID 2283593).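 Note: cells exposed to compound for 16 h before reading.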 A digest of the protocol: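 HCT116 cells, 4000/well, dosed 5 h after plating by pin transfer (217-fold dilution from DMSO stock) and incubated 16 h at 37C, 5% CO2. Viability read as ATP luminescence with CellTiter-Glo after 30 min at room temperature.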

Experiment [4] addresses Cellular tumor antigen p53 (Homo sapiens) (UniProt P04637). Kind of experiment: TOX21_p53_BLA_p3_ratio: Tox21 HCT-116 p53 Agonism Beta-lactamase Assay, Ratio, Phase 3 (AID 2283596). Summed up: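 Cells were seeded at 4000/well, rested 5 h at 37C, then dosed with DMSO compound solutions (217-fold dilution) for 16 h. CCF4-AM substrate was loaded for 2 h at room temperature, and the 460/530 nm emission ratio was fitted for gain of signal versus DMSO.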

Experiment [5] is described as follows: TOX21_p53_BLA_p4_viability: Viability Assessment in the Tox21 HCT-116 p53 Agonism Beta-lactamase Assay, Phase 4 (AID 2283597).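 Note: hits lower the luminescence signal meaning cytotoxicity.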 A digest of the protocol:
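In this multiplexed secondary endpoint, HCT116 cells (4000 per well, compound at 5 h, 16 h treatment) received CellTiter-Glo after the beta-lactamase read. Luminescence after 30 min RT reflects ATP, and falling signal marks cytotoxicity.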

Experiment [6] is described as follows: TOX21_p53_BLA_p5_viability: Viability Assessment in the Tox21 HCT-116 p53 Agonism Beta-lactamase Assay, Phase 5 (AID 2283600). A digest of the protocol: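 Here cell health was gauged by ATP levels in wells holding 4000 cells, each treated 16 h with DMSO-delivered compounds at 217-fold dilution; reduced luminescence marked toxicity.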
In experiment [7] the target is Cellular tumor antigen p53 (Homo sapiens) (UniProt P04637). As to the kind of experiment: TOX21_p53_BLA_p4_ratio: Tox21 HCT-116 p53 Agonism Beta-lactamase Assay, Ratio, Phase 4 (AID 2283601). Summed up:
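HCT-116 p53 beta-lactamase reporter cells (4000/well) preincubated 5 h, then compound (217-fold dilution of DMSO stock) for 16 h at 37C. CCF4-AM substrate added 2 h at room temperature; 460/530 nm emission ratio fitted upward versus DMSO.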

The target is the same in experiment [8]. As to the kind of experiment: TOX21_p53_BLA_p5_ratio: Tox21 HCT-116 p53 Agonism Beta-lactamase Assay, Ratio, Phase 5 (AID 2283599). A digest of the protocol: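 HCT-116 p53-bla cells (4000/well) plated 5 h, dosed with compound (217-fold DMSO dilution) for 16 h at 37 C; CCF4-AM substrate 2 h at room temperature. Activity is the 460/530 nm emission ratio (405 nm excitation), fitted in gain-of-signal direction versus DMSO.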

Experiment [9] in a line: CCTE_Harrill_HTTr_Viability_MCF7: CCTE's 6-hour Cell Viability Assessment for the High-Throughput Transcriptomics (HTTr) Platform, in MCF-7 cells cultured in DMEM + 10% fetal bovine serum, Harrill Lab (AID 2284010; active = hit-call score of the fitted dose curve at least 0.9, where 1 is the maximum; inactive = score below 0.9). A digest of the protocol:
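Propidium iodide exclusion, imaged by high-content analysis, gauged viability after a six-hour exposure across eight concentrations. Cells were MCF-7 grown in DMEM with 10% fetal bovine serum; fits run in both directions against DMSO.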

Experiment [10] in a line: CCTE_Harrill_HTTr_Apoptosis_MCF7: CCTE's 6-hour Apoptosis Assessment for the High-Throughput Transcriptomics (HTTr) Platform, in MCF-7 cells cultured in DMEM + 10% fetal bovine serum, Harrill Lab (AID 2284011; active = hit-call score of the fitted dose curve at least 0.9, where 1 is the maximum; inactive = score below 0.9). Summed up: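 Apoptosis in MCF-7 cells grown in DMEM with 10% fetal bovine serum was scored after a six hour exposure by high content imaging of caspase-3/7 activation (CellEvent Caspase 3/7 Green), with DMSO serving as negative control and baseline.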

Experiment [11] is described as follows: CCTE_Harrill_HTTr_CellCount_MCF7: CCTE's Cell Proliferation Assessment for the High-Throughput Transcriptomics (HTTr) Platform, Harrill Lab (AID 2284012).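 Note: cells exposed to compound for six hours; intended direction is loss of nuclei count meaning fewer cells.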 A digest of the protocol: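 Cell count from high-content imaging of Hoechst-labeled nuclei serves as viability/growth readout. Chemicals were applied to MCF-7 cells in eight concentrations for six hours, with fitting in both directions relative to DMSO.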

Inconclusive results are not listed. The source made the active and inactive calls. Rule for the calls, unless noted: active = hit-call score of the fitted dose curve at least 0.9, where 1 is the maximum; inconclusive = response in the unintended direction; inactive = score below 0.9.

Cellular tumor antigen p53 (Homo sapiens), sequence (P04637 whole entry, looked up): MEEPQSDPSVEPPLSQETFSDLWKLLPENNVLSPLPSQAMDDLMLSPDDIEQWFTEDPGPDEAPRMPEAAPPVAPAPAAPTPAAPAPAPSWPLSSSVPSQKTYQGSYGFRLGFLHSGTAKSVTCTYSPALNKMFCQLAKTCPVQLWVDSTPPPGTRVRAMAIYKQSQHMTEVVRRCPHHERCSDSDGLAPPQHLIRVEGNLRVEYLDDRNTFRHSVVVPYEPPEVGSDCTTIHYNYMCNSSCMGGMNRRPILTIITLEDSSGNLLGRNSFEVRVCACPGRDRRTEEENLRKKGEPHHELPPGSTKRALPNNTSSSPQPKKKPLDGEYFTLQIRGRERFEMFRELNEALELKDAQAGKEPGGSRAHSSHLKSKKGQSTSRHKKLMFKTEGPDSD

Regarding `O=C(O)CCCCCCCCCCCBr`, the outcome in experiment [1], in experiment [2], in [3], in [4], in [5] and in experiment [6] was inactive. Also, the outcome in experiment [7] was inactive.
Consider `CC(=O)OC(C)OC(=O)C(C)c1ccc(-c2ccccc2)c(F)c1` (stereo not drawn), for which the compound was called inactive in experiment [1], in [2], in experiment [3], in experiment [4], in experiment [5] and in [6]. The outcome in [7] was inactive.
`Oc1c(Cl)cc(Cl)c2cccnc12`: the compound was classed as inactive in experiment [1] and in experiment [3]. For the same compound, the AC50 in experiment [2] is 7.4 µM (active); in [4], 7.23 µM (active); in [5], 7.77 µM (active); in experiment [8], 7.4 µM (active); in [7], 6.25 µM (active).
For the compound `CC1(C)S[C@@H]2[C@H](NC(=O)[C@H](N)c3ccccc3)C(=O)N2[C@H]1C(=O)OCOC(=O)[C@@H]1N2C(=O)C[C@H]2S(=O)(=O)C1(C)C`, the call in experiment [1], in experiment [2], in experiment [3], in experiment [4], in experiment [5] and in experiment [6] was inactive. In addition, the result in [7] was inactive.
Take `C#CCN(C)Cc1ccccc1`: the compound was classed as inactive in experiment [1], in experiment [2], in [3], in [4], in [5] and in experiment [8]. Moreover, the outcome in experiment [7], in experiment [9] and in experiment [10] was inactive.
Consider `OCC1CC2CC1C1CCC(CO)C21` (stereo not drawn), for which the call in [1], in experiment [2], in experiment [3], in [4], in experiment [5] and in experiment [8] was inactive. For the same compound, the result in [7], in experiment [9], in experiment [10] and in experiment [11] was inactive.
In the case of `CCCC1C(CC)=CC(CC)=CN1c1ccccc1` (stereo not drawn), the compound was called inactive in experiment [1], in experiment [2], in [3], in experiment [4], in experiment [5] and in experiment [8]. Also, in experiment [7], the result was inactive.
With `CN(C)CCc1c[nH]c2ccc(CS(=O)(=O)N3CCCC3)cc12`, the compound was called inactive in experiment [1], in experiment [2], in experiment [3], in experiment [4], in experiment [5] and in [7].
On to `OC(CN1CCC(Cc2ccc(F)cc2)CC1)c1ccc(Cl)cc1` (stereo not drawn), for which the outcome in experiment [1], in experiment [2], in experiment [3], in experiment [4], in experiment [5] and in experiment [6] was inactive. In experiment [7], the result was inactive.
`Cc1ncc(CSSCc2cnc(C)c(O)c2CO)c(CO)c1O`: the compound was called inactive in experiment [1], in experiment [2], in experiment [3], in [4], in experiment [5] and in [6]. Moreover, the outcome in experiment [7] was inactive.
Regarding `CCn1cc(C(=O)O)c(=O)c2cc3c(cc21)OCO3`, the result in experiment [1], in experiment [2], in experiment [3], in [4], in experiment [5] and in [6] was inactive. Besides, the result in experiment [7], in experiment [9], in experiment [10] and in experiment [11] was inactive.
Regarding `Cc1cc(C(C)(C)C)c(O)c(C)c1Cn1c(=O)n(Cc2c(C)cc(C(C)(C)C)c(O)c2C)c(=O)n(Cc2c(C)cc(C(C)(C)C)c(O)c2C)c1=O`, the call in [1], in experiment [2], in experiment [3], in [5], in [6] and in [7] was inactive. Besides, the half-maximal activity concentration (AC50) in experiment [4] was 56.3 µM (active).
Turning to `C[Si](NC1CCCCC1)(NC1CCCCC1)NC1CCCCC1`, the outcome in experiment [1], in experiment [2], in experiment [3], in experiment [4], in experiment [6] and in [7] was inactive. The AC50 in experiment [5] was 88.8 µM (active).

Usually AC50 stands for the midpoint of the concentration-response curve, whichever way the signal moves.

Source of the values: PubChem BioAssay (EPA / NIEHS).
